Laboratory results published in PubChem BioAssay (EPA / NIEHS).
Active and inactive are the calls of the source. The calls were made as follows: active = hit-call score of the fitted dose curve at least 0.9, where 1 is the maximum; inactive = score below 0.9.

Columns and labels:
[1] = CCTE_Padilla_ZF_Score.Craniofacial: CCTE's 144 Hour Post-fertilization zebrafish Assay Score for Craniofacial Malformation, Padilla Lab (AID 2284405)
How it was run: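 Craniofacial defects were scored at 6 dpf by two blinded observers using stereomicroscopy. Exposure of wild-type embryos began at 6–8 hpf in sealed wells of 10% Hanks' solution at 26C, with chemical removed by rinsing at 5 dpf.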

[2] = CCTE_Padilla_ZF_Score.Edema: CCTE's 144 Hour Post-fertilization zebrafish Assay Score for Edema Malformation, Padilla Lab (AID 2284406)
How it was run: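 Edema scored at 6 dpf by two blinded observers under a stereo microscope, in single outbred wild-type larvae exposed from 6-8 hpf in sealed wells (Hanks', 26C, 14:10 h light) and chemical-free after a 5 dpf rinse.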

[3] = CCTE_Padilla_ZF_Score.Spine: CCTE's 144 Hour Post-fertilization zebrafish Assay Score for Spine Malformation, Padilla Lab (AID 2284407)
How it was run: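 Spine malformation scored at 6 dpf by two independent blinded observers under stereomicroscope, after static sealed exposure from 6–8 hpf at 26C in Hanks' solution with rinse on 5 dpf. Positive-direction fit against DMSO control.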

[4] = CCTE_Padilla_ZF_Score.Swim_bladder: CCTE's 144 Hour Post-fertilization zebrafish Assay Score for Swim Bladder Malformation, Padilla Lab (AID 2284408)
How it was run: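 Swim bladder inflation scored at 6 dpf by two blinded observers under a stereo microscope. Exposure ran from 6–8 hpf in sealed wells of 10% Hanks' at 26C, with rinsing at 5 dpf; DMSO served as baseline.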

[5] = CCTE_Padilla_ZF_Score.Position: CCTE's 144 Hour Post-fertilization zebrafish Assay Score for Position, Padilla Lab (AID 2284409)
How it was run: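 Wild-type zebrafish embryos (with chorions) exposed singly from 6–8 hpf in sealed wells of Hanks' solution at 26C, rinsed at 5 dpf. At 6 dpf, blinded assessors scored abnormal water-column position by brightfield stereomicroscopy, relative to DMSO.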

[6] = CCTE_Padilla_ZF_Score.Living: CCTE's 144 Hour Post-fertilization zebrafish Assay Score for Viability, Padilla Lab (AID 2284410);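 also: larval death at 6 dpf judged by absent heartbeat or coagulation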
How it was run: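 Mortality at 6 dpf, judged as absent heartbeat or coagulation by two blinded observers, after sealed static exposure beginning at 6–8 hpf at 26C. Larvae were rinsed free of chemical at 5 dpf, and activity was fitted relative to DMSO.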

[7] = CCTE_Padilla_ZF_Score.General: CCTE's 144 Hour Post-fertilization zebrafish Assay Score for General Malformation, Padilla Lab (AID 2284411)
How it was run: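 Malformation, death and hatching were scored at 6 dpf by two blinded observers under a stereo microscope. Embryos were dosed singly from 6-8 hpf in sealed plates of 10% Hanks' at 26C and rinsed on 5 dpf; DMSO baseline.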

[8] = CCTE_Padilla_ZF_Score.Tail: CCTE's 144 Hour Post-fertilization zebrafish Assay Score for Tail Malformation, Padilla Lab (AID 2284414)
How it was run: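 Tail malformations were scored at 6 dpf by two blinded assessors under a stereo microscope. Chorionated embryos had been exposed from 6-8 hpf in sealed wells of 10% Hanks' at 26 C, then rinsed free of chemical at 5 dpf.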

[9] = CCTE_Padilla_ZF_Score.Blood_pooling: CCTE's 144 Hour Post-fertilization zebrafish Assay Score for Blood Pooling, Padilla Lab (AID 2284415)
How it was run: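 Blood pooling was scored at 6 dpf under a stereo microscope by two blinded assessors, fitted upward against DMSO. Single embryos were dosed at 6–8 hpf in 10% Hanks', kept sealed at 26C (14:10 h cycle) and rinsed at 5 dpf.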

[10] = CCTE_Padilla_ZF_Score.Any: CCTE's 144 Hour Post-fertilization zebrafish Assay Score for Any Mortality or Malformation, Padilla Lab (AID 2284416)
How it was run: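 Wild-type zebrafish embryos with chorions, one per well in 10% Hanks' from 6–8 hpf, dosed in sealed plates at 26 C, 14:10 h light:dark; rinsed at 5 dpf; blinded scoring at 6 dpf for death or malformation, versus DMSO.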

[11] = Tanguay_ZF_120hpf_DP24: Oregon State University Tanguay Lab 24 Hour Post-fertilization zebrafish Assay for Delayed Development (AID 2284390)
How it was run: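 Scored at 24 hpf as a binary present/absent call of delayed development by brightfield, with dead embryos not assessed. Embryos (5D wild type, chorion removed with pronase at 4 hpf) dosed statically from 6 hpf at 28 C in 0.64% DMSO.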

[12] = Tanguay_ZF_120hpf_CRAN: Oregon State University Tanguay Lab 120 Hour Post-fertilization zebrafish Assay for Craniofacial Malformation (AID 2284397)
How it was run: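 Scoring of craniofacial malformation as a binary endpoint was done at 120 hpf by brightfield microscopy and was not done in dead embryos. Exposure was static, starting at 6 hpf, in dechorionated wild-type embryos held singly at 28C with 0.64% DMSO final.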

[13] = Tanguay_ZF_120hpf_AXIS: Oregon State University Tanguay Lab 120 Hour Post-fertilization zebrafish Assay for Axial Malformation (AID 2284398)
How it was run: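 Scoring was binary (present or absent) for body-axis defects, judged by brightfield imaging at 120 hpf in surviving larvae. Exposure was static at 28C from 6 hpf in chorion-free 5D wild-type embryos, with 0.64% DMSO vehicle.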

[14] = Tanguay_ZF_120hpf_MORT: Oregon State University Tanguay Lab 120 Hour Post-fertilization zebrafish Assay for Mortality (AID 2284399)
How it was run: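 Mortality, recorded present/absent via brightfield imaging at 24 and 120 hpf, in 5D zebrafish embryos exposed statically from 6 hpf after pronase chorion removal. Exposure at 28C, 0.64% DMSO vehicle, DMSO baseline.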

[15] = Tanguay_ZF_120hpf_EDEM: Oregon State University Tanguay Lab 120 Hour Post-fertilization zebrafish Assay for Edema Malformation (AID 2284400)
How it was run: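 Edema recorded as a binary endpoint under brightfield at 120 hpf, excluding embryos that died. Exposure was static, sealed, 28C, from 6 hpf in dechorionated wild-type larvae, final DMSO 0.64%, DMSO as baseline.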

[16] = Tanguay_ZF_120hpf_BRN: Oregon State University Tanguay Lab 120 Hour Post-fertilization zebrafish Assay for Brain Region Malformation (AID 2284402)
How it was run: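 Binary brightfield scoring of brain malformation at 120 hpf in 5D wild-type larvae, chorion removed with pronase at 4 hpf. Static exposure began at 6 hpf, 28C, sealed plates, DMSO 0.64% (vol/vol) as vehicle baseline.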

[17] = Tanguay_ZF_120hpf_TCHR: Oregon State University Tanguay Lab 120 Hour Post-fertilization zebrafish Assay for Touch Responsive (AID 2284403)
How it was run: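 Binary touch-response calls are made at 120 hpf in 5D wild-type zebrafish larvae. These larvae were dechorionated with pronase and exposed singly from 6 hpf in sealed, dark plates at 28 °C with 0.64% DMSO final; dead embryos are excluded.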

[18] = Tanguay_ZF_120hpf_ANY: Oregon State University Tanguay Lab 120 Hour Post-fertilization zebrafish Assay for Any Mortality and Malformation (AID 2284404)
How it was run: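 Dechorionated Tropical 5D wild-type embryos, one per well from 6 hpf, static exposure in sealed, dark plates at 28C until 120 hpf, 0.64% DMSO final. Brightfield scoring of mortality and malformations as binary presence/absence, pooling 13 morphology endpoints.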

[19] = tested on: SRY-box transcription factor 17 (SOX17) Protein Expression, Deisenroth Lab, SOX17 (gene 64321); assay: CCTE_Deisenroth_DEVTOX-GLR_Endo_SOX17: CCTE's DevTox GLR-Endo Assay Evaluation of SRY-box transcription factor 17 (SOX17) Protein Expression, Deisenroth Lab (AID 2284413)
How it was run: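 Human RUES2-GLR cells carrying an inducible fluorescent reporter are differentiated in defined media for 48 h and dosed twice, 24 h apart. After fixation and nuclear staining, imaging yields SOX17+ cell percentage relative to 0.2% DMSO-treated differentiated cells.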

Measured: outcome

O=C(OC(=O)C(F)(F)C(F)(F)F)C(F)(F)C(F)(F)F
inactive: [1] | [2] | [3] | [4] | [5] | [6] | [7] | [8] | [9] | [10]

OCC(F)(F)C(F)(F)C(F)(F)C(F)(F)C(F)(F)C(F)(F)C(F)(F)C(F)(F)C(F)(F)C(F)(F)C(F)(F)F
inactive: [11] | [12] | [13] | [14] | [15] | [16] | [17] | [18] | [1] | [2] | [3] | [4] | [5] | [6] | [7] | [8] | [9] | [10]

O=C1OC(=O)C(F)(F)C1(F)F
inactive: [1] | [2] | [3] | [4] | [5] | [6] | [7] | [8] | [9] | [10]

OCCN1CN(CCO)CN(CCO)C1
inactive: [7]

FC(F)(F)N1C(F)(F)C(F)(F)OC(F)(F)C1(F)F
inactive: [1] | [2] | [3] | [4] | [5] | [6] | [7] | [8] | [9] | [10]

FC(OC(F)(F)C(F)(F)C(F)(F)F)C(F)(F)F (configuration not stated)
inactive: [1] | [2] | [3] | [4] | [5] | [6] | [7] | [8] | [9] | [10]

FC(F)(F)C1(F)C(F)(F)C(F)(F)C(F)(F)C1(F)F
inactive: [1] | [2] | [3] | [4] | [5] | [6] | [7] | [8] | [9] | [10]

COC1=CC(=O)C[C@@H](C)[C@]12Oc1c(Cl)c(OC)cc(OC)c1C2=O
inactive: [7]

CCCCCCCCCCCCCCCCCC[N+](C)(C)Cc1ccccc1
inactive: [7]

CC(=O)Nc1ccc(O)cc1
inactive: [19]

FCOC(C(F)(F)F)C(F)(F)F
inactive: [1] | [2] | [3] | [4] | [5] | [6] | [7] | [8] | [9] | [10]
